NIH3T3 tox – kills NIH 3T3 cells; NIH 3T3 viability, CellTiter-Glo ATP luminescence, 48-72 h; Potency, µM (doses to about 96.7 µM), without a hit: at the highest dose activity change, negative = cytotoxicity, hits mostly inhibitors; 94,000 tested, 4.3% active; AID 1345082; also: nearly all actives have a fitted effect of over 55% in size
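First NIH 3T3 cells are plated at 400 cells/well; next compound is pinned in; then plates incubate 48 or 72 hr at 37 °C; finally CellTiter-Glo is added and luminescence read after 10 min.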
FLuc inh – inhibitors of firefly (Photinus pyralis) luciferase; P08659; purified P. pyralis luciferase, luminescence, biochemical; 76,000 tested, 2.5% active; Potency, µM (doses to about 115 µM), hits mostly inhibitors; also: nearly all actives have a fitted effect of over 65% in size
Target sequence (P08659 whole entry, looked up): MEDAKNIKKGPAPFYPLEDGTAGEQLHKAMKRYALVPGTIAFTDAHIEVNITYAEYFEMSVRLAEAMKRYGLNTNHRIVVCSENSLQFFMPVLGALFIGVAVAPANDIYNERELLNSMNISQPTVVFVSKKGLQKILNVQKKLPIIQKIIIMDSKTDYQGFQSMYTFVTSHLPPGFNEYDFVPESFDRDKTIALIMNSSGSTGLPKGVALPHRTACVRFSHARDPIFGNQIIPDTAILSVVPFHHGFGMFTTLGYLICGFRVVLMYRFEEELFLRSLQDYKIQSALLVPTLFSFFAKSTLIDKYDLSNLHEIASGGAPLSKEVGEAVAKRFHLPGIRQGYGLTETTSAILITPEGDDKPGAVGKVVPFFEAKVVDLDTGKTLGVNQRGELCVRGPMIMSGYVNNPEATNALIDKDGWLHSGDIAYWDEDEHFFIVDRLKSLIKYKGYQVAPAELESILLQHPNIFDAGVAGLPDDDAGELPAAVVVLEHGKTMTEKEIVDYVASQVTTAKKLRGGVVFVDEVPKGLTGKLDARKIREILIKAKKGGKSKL
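Biochemical qHTS: compound (6-point titration) added to 10uM D-luciferin plus 10uM ATP in Tris acetate pH 7.5 buffer with Mg, Tween-20 and BSA, then purified enzyme at 10nM; light output imaged.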
GPT2 inhibitor – GPT2 alanine aminotransferase inhibition; AID 1671188; 100,000 tested, 0.25% active; Potency, µM (doses to about 57.7 µM), for the others: at the top dose activity change, negative = inhibition, most hits filed as inhibitors; Recombinant GPT2, coupled pyruvate oxidase/HRP Amplex Red fluorescence; also: nearly all actives have a fitted effect of over 60% in size
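GPT2 10ng/uL, a-KG 250uM, L-Ala 2mM, HEPES pH7.5 + 0.0001% Tween; 30 min RT. Then Amplex mix (PO/HRP/ThPP), 30 min RT dark, fluorescence. AOA 50uM used as positive control.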
HEK cytotox – HEK 293 cell cytotoxicity; 94,000 tested, 6.6% active; HEK 293 viability, ATP luminescence (CellTiter-Glo), 48-72 h; Potency, µM (top dose mostly 115 µM), without a hit: at the highest dose activity change, negative = cytotoxicity, usual class: inhibitors; AID 1345083; also: nearly all actives have a fitted effect of over 60% in size
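Cells seeded first (HEK 293, 250 cells/well), then compound added by pintool. Incubation ran 48 or 72 hr at 37 degree Celsius. CellTiter-Glo was added and luminescence imaged after 10 min at room temperature.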
hNpr1 antagonist – blocks ANP-stimulated signaling of human Npr1 receptor; Potency, µM (highest dose often 46.3 µM), without a hit: at the highest dose activity change, negative = inhibition, actives largely listed as inhibitors; HEK293 hNpr1 GloSensor cGMP, ANP-stimulated luminescence; 76,000 tested, 1.6% active; calls by dose curve; also: nearly all actives have a fitted effect of over 60% in size
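HEK293 cells stably expressing human Npr1 and cGMP GloSensor pGS-40F, loaded 2 h with 2% GloSensor reagent, given compound 30 min at room temperature. Luminescence read before and 20 min after 0.1 nM hNppA.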
* hit, by the source's call; [ ] = another dose, or the depositor's remark. An excerpt weighted towards active compounds, which were near 10% of everything screened. Unless noted, calls follow the shape of the dose curve; as a rule, active = well fitted curve in the direction sought with a large enough effect; inconclusive = small, poorly fitted or top-dose-only effect, or another doubt; inactive = no such curve, though single readings can be large; an effect the other way counts as inactive or inconclusive. % is scaled to controls: 0 for no effect and ±100 for the full control effect; potency is read from the fitted curve at half-maximal effect.

What do the screens show for `CC(C)COC(=O)N1C[C@H](C(N)=O)[C@H]2c3ccccc3N(C)C(=O)[C@]21C`?
NIH3T3 tox: inconclusive; HEK cytotox: -20.1%

Results for CCc1ncc2c(N3CC4CCC(C3)N4CC(F)(F)F)nc3ccccc3n12 ?
NIH3T3 tox: inconclusive; GPT2 inhibitor: inconclusive; HEK cytotox: 39.8µM*

How did CC(C)(C)c1cnc([C@@H]2COCCN2Cc2ccc(C(=O)O)cc2)[nH]1 do in these assays?
NIH3T3 tox: inconclusive; FLuc inh: inactive; GPT2 inhibitor: inconclusive; HEK cytotox: -3.9%[172 µM]; hNpr1 antagonist: 1.2%[70.6 µM]

Results for CC(C)(O)CCc1cccc(C(=O)NCCCc2ccccn2)c1 ?
NIH3T3 tox: -1.4%; FLuc inh: inconclusive; GPT2 inhibitor: 3.2%[11.5 µM]; HEK cytotox: inactive; hNpr1 antagonist: 1.3%

Results for COc1cccc(CN2Cc3nc(-c4cccc(NC(C)=O)c4)ccc3OCC2=O)c1 ?
NIH3T3 tox: inconclusive; FLuc inh: inactive; GPT2 inhibitor: 0.1%[88.5 µM]; HEK cytotox: 79.4µM*; hNpr1 antagonist: -15.2%[70.6 µM]

How did COc1ccc(CN2CCC(O)(c3csc(CN4CCN(C)CC4)n3)CC2)cc1 do in these assays?
NIH3T3 tox: 89.1µM*; FLuc inh: inactive; GPT2 inhibitor: -12.2%[88.5 µM]; HEK cytotox: 100µM*; hNpr1 antagonist: 1.3%[70.6 µM]

How did COc1ccc(CN2C[C@H]3CN(Cc4cccnc4)CCN3C2=O)cc1 do in these assays?
NIH3T3 tox: 0.3%[138 µM]; FLuc inh: inactive; GPT2 inhibitor: -2.6%[88.5 µM]; HEK cytotox: 1.9%[172 µM]; hNpr1 antagonist: 1.2%[70.6 µM]

Results for O=C(c1ccccc1F)N1CCCC(Cc2nncn2CC2CC2)C1 (configuration not stated) ?
NIH3T3 tox: -10.3%; GPT2 inhibitor: inactive; HEK cytotox: 4.5%

How did COc1ccc(C(=O)N2CCC(C(=O)N3CCC4(CC3)CC(=O)Nc3ccccc3O4)C2)cc1 (configuration not stated) do in these assays?
NIH3T3 tox: -32.8%; GPT2 inhibitor: -22.2%; HEK cytotox: -22.0%

How did COC(=O)c1ccc2nc(C[C@@H]3C[C@@H](C(C)C)[C@H](CN)C=C3C)[nH]c2c1 do in these assays?
NIH3T3 tox: 63.1µM*; FLuc inh: inactive; GPT2 inhibitor: inactive; HEK cytotox: inconclusive; hNpr1 antagonist: -10.2%[70.6 µM]

Results for CCCc1nnc(C[C@@H]2C[C@@H](C(C)C)[C@H](CNc3cccnc3)C=C2C)o1 ?
NIH3T3 tox: 25.1µM*; FLuc inh: inactive; GPT2 inhibitor: 10µM*; HEK cytotox: 89.1µM*; hNpr1 antagonist: -8.9%[70.6 µM]

How did O=C(NCc1ccc(F)cc1)C1c2ccccc2C(=O)N(Cc2ccccc2)C12CCCC2 (configuration not stated) do in these assays?
NIH3T3 tox: 35.5µM*; FLuc inh: inactive; GPT2 inhibitor: -0.2%; HEK cytotox: 39.8µM*; hNpr1 antagonist: -11.9%

What do the screens show for `Cc1ccc(CN2CCOC[C@H]2c2ncc(C(C)(C)C)[nH]2)cc1`?
NIH3T3 tox: 100µM*; FLuc inh: inactive; GPT2 inhibitor: -7.5%[88.5 µM]; HEK cytotox: 112µM*; hNpr1 antagonist: -14.8%[70.6 µM]

How did O=C(C1CCCN1c1nccc(Nc2ccccc2F)n1)N1CCOCC1 (configuration not stated) do in these assays?
NIH3T3 tox: -13.8%; GPT2 inhibitor: inactive; HEK cytotox: 4.9%

How did O=C(C[C@@H]1CCNC[C@@H]1Cc1cc(CSc2ccccc2)on1)NCCN1CCOCC1 do in these assays?
NIH3T3 tox: inactive; FLuc inh: inactive; GPT2 inhibitor: -5.0%; HEK cytotox: 1.5%; hNpr1 antagonist: 3.8%

How did Cc1noc(C)c1-c1cc2c(cc(C)n2CCN(C)C)c(-c2cccc(O)c2)n1 do in these assays?
NIH3T3 tox: inconclusive; FLuc inh: inactive; GPT2 inhibitor: -1.4%[88.5 µM]; HEK cytotox: 56.2µM*; hNpr1 antagonist: -11.6%[70.6 µM]

Screening results from PubChem BioAssay.
